Assay outcomes as filed in PubChem BioAssay.
The list is not random: actives were taken first. Their share in the collection is about 4.1%.
DAX1 inh-1 = inhibits human nuclear receptor DAX1; P51843; HEK293 Gal4-DAX1 luciferase reporter, luminescence; inhibition, % at 6.75 µM; 340,000 compounds, 0.99% hits;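 active = inhibition above the mean over all tested compounds plus 3 SD, cut at about 4.2% in these data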;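 also: 0% = DAX1-transfected cells with DMSO and 100% = empty-vector control cells with DMSO; inhibition shows as a rise in luminescence from relieved DAX1 repression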
Target sequence (P51843 207-470 limits assumed): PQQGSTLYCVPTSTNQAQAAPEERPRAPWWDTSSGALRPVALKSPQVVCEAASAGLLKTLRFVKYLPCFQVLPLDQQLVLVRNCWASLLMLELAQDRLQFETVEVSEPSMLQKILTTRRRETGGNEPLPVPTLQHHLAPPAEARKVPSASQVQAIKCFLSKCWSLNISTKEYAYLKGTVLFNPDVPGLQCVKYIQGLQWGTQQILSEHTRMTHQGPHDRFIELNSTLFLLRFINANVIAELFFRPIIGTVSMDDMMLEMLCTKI
ssDAF12 agonist = activators of S. stercoralis DAF-12 nuclear receptor. HEK293 ssDAF-12/GRIP1 lit1-tk-luc reporter, luminescence; % of 3 µM dafachronic acid response. activation, % at 6.8 µM. 370,000 compounds, 1% hits. AID 652126;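 active = activation above the mean over all tested compounds plus 3 SD, cut at about 0.9% in these data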;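 also: 0% = DMSO-only wells and 100% = 3 µM delta7-dafachronic acid wells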
DAX1 inh-2 = DAX1 (NR0B1) inhibition, primary screen | HEK293T StAR-luciferase reporter, SF-1/DAX-1 repression relief | inhibition, % at 6.8 µM | 370,000 compounds, 1.1% hits;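 active = inhibition above the mean over all tested compounds plus 3 SD, cut at about 3.6% in these data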;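 also: 0% = DAX-1 cells with DMSO and 100% = cells lacking DAX-1 with DMSO; higher inhibition means more luminescence from relief of DAX-1 repression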
hcDAF12 agonist = activates DAF-12 receptor from parasite H. contortus | 370,000 compounds, 1.4% hits | HEK293 hcDAF-12 lit1-tk-luc reporter, luminescence; 0% DMSO, 100% Δ7-dafachronic acid | AID 652067 | activation, % at 6.8 µM;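 active = activation above the mean of all tested compounds plus 3 SD, cut at about 5.5% in these data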;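 also: 100% = response to 3 µM Δ7-dafachronic acid high control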
hgDAF-12 ag = agonists of H. glycines DAF-12 nuclear receptor; HEK293 GAL4-hgDAF12 UAS-luciferase reporter, agonist luminescence; normalized to butyrate control; activation, % at 6.8 µM; 370,000 compounds, 1.8% hits;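 active = activation above a cutoff set at the mean of all screened compounds plus 3 SD, cut at about 10% in these data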;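 also: 0% = DMSO wells and 100% = sodium butyrate wells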
Starred values were filed as active, the others as inactive; / = no result given.

SMILES | DAX1 inh-1 | ssDAF12 agonist | DAX1 inh-2 | hcDAF12 agonist | hgDAF-12 ag
CCN1C(=O)c2cccc3c(S(=O)(=O)Nc4ccccn4)ccc1c23 | 6.7* | 0 | 1 | 3 | -1
CCOc1ccc2c(c1)c1nc3ccccc3nc1n2C | 0 | 0 | 0 | 5 | 4
O=C(C1CCC(CNc2c(N3CCCCC3)c(=O)c2=O)CC1)N1CCCC1 (stereo unspecified) | 5.5* | 0 | 0 | 0 | -1
CCCCCOc1ccc(/C=N/NC(=O)CSc2nnc(-c3ccc(OC)cc3)n2-c2ccc(C)cc2)cc1 | / | -1 | -1 | 1 | 3
O=C(N/N=C/c1cc([N+](=O)[O-])ccc1O)C12CC3CC(CC(C3)C1)C2 | 4.2* | -2 | 0 | -1 | 0
CCN(Cc1nc(-c2ccccc2)no1)C(=O)c1ccco1 | 0 | -1 | 0 | -1 | 1
ClC(CCN1CCN(Cc2ccccc2)CC1)c1ccccc1 (stereo unspecified) | 5.7* | -1 | 0 | -1 | -2
C=CCN(C)CC#Cc1ccc(OC)cc1 | / | 0 | 0 | -2 | -2
CSc1nc(O)c(C(c2cccc([N+](=O)[O-])c2)c2c(O)nc(SC)[nH]c2=O)c(=O)[nH]1 | 1 | 1 | -1 | 6.0* | 0
O=C(CN1C(=O)S/C(=C\c2ccccc2)C1=O)NC1CCS(=O)(=O)C1 (stereo unspecified) | 0 | -1 | -2 | -2 | -1
O=C(Nc1ccccc1Cl)c1cc(=O)c2ccccc2o1 | 2 | -1 | 1 | 0 | 10
COc1ccccc1N(CC(=O)NCCN1CCOCC1)S(=O)(=O)c1ccccc1 | 1 | -1 | 0 | 0 | -1
O=C(N/N=C/c1ccco1)c1cccc(N2CCCC2=O)c1 | -1 | 0 | 2 | 5 | 11*
O=C(CCc1ccccc1)Nc1cc2c(cc1Cl)OCCO2 | 1 | 1.2* | 3.9* | 2 | 10
O=C(O)/C=C/C(=O)Nc1ccc(-c2ccccc2)cc1 | -3 | -1 | 1 | 0 | 11*
CCOC(=O)[C@]12CCCCC/C=C\1N(CCc1ccc(Cl)cc1)C(=O)[C@H]2CC(=O)NCc1ccccc1 | / | -1 | 1 | -3 | 2
O=C(NCCc1ccccc1)c1[nH]c(C(F)(F)F)nc1-c1ccccc1 | / | 1.2* | -1 | -2 | 0
FC(F)(F)C1=NNC(c2ccc3ccccc3c2)=NN1 | 0 | 0 | 1 | 1 | 12*
Cc1ccc(C(=O)/C=C2\NCCNC2=O)cc1 | 2 | 0 | 3.8* | 3 | 13*
O=C(NCC(=O)N1CCCCCCC1)c1ccc(Cl)cc1 | 2 | -1 | 0 | 3 | 12*
CCOc1ccccc1Nc1nc2ccccc2n1C(C)C | -3 | 0 | 0 | 1 | 0
O=C(CSc1nc2ccccc2c(=O)n1-c1ccccc1)N1CCc2ccccc2C1 | -1 | 1.0* | -1 | 2 | 0
CCCCC[C@@H]1C=C(C(=O)O)[C@H](c2ccc3c(c2)OCO3)N1S(=O)(=O)c1ccc(C)cc1 | 0 | -2 | 2 | -1 | -3
CCn1cc(C(=O)N2CC(C)CC(C)C2)c(=O)c2cc(S(=O)(=O)N(C)C)ccc21 (stereo unspecified) | -1 | -1 | -1 | -2 | -2
O=C(N[C@H](Cc1ccccc1)C(=O)NCc1cccc2ccccc12)[C@H]1O[C@@H](n2ccc(=O)[nH]c2=O)[C@H](O)[C@@H]1O | / | -1 | 0 | -1 | 0
SMILES | DAX1 inh-1 | ssDAF12 agonist | DAX1 inh-2 | hcDAF12 agonist | hgDAF-12 ag
O=C(O)CN1C(=O)COc2cc(S(=O)(=O)N3CCCC3)ccc21 | 5.8* | -1 | 0 | 0 | -1
COc1ccc(CC2CCN(c3ncnc4sccc34)CC2)cc1 | / | -2 | / | -5 | -7
CCc1noc(C)c1C(=O)NNC(=O)c1ccccc1Cl | 0 | -1 | 1 | 0 | 4
O=C(Cn1ncc(N2CCOCC2)c(Cl)c1=O)c1ccc(Cl)cc1 | 5.4* | -1 | 0 | 0 | 0
COc1cc([N+](=O)[O-])ccc1NC(=S)Nc1cccc(C(=O)O)c1 | 1 | -1 | 1 | 7.0* | 5
O=C(Nc1nnc(-c2ccco2)o1)C1CCCCC1 | 1 | -1 | 0 | -1 | 0
OCC1(Cc2ccccc2)CCCN(Cc2c[nH]c3ccccc23)C1 (stereo unspecified) | 0 | 1 | 0 | 2 | 0
CC1CC(C)CN(S(=O)(=O)c2ccc(C(C)(C)C)cc2)C1 (stereo unspecified) | 0 | -1 | 0 | -2 | 0
